# Several values for one entry are separate records, joined by “and”; a condition that tells them apart may be missing. Equal values may be shown once. Inconclusive results are not listed. For some assays here: Entries with a potency or affinity are not part of this list. Activity calls are given as the source filed them. Unless noted, how the calls were made is not given here.
# Columns and labels:
# [1] = target: Protein kinase 7 (PK7), Plasmodium falciparum 3D7 (PF3D7_0213400) (UniProt Q7YTF7); experiment: inhibition of Plasmodium PK7 catalytic activity – biochemical, TCAMS antimalarial set, Kinase-Glo luminescence (AID 1159587); settings: recombinant PfPK7, Kinase-Glo ATP depletion luminescence
# Protein kinase 7 (PK7), Plasmodium falciparum 3D7 (PF3D7_0213400), sequence (Q7YTF7 1-343): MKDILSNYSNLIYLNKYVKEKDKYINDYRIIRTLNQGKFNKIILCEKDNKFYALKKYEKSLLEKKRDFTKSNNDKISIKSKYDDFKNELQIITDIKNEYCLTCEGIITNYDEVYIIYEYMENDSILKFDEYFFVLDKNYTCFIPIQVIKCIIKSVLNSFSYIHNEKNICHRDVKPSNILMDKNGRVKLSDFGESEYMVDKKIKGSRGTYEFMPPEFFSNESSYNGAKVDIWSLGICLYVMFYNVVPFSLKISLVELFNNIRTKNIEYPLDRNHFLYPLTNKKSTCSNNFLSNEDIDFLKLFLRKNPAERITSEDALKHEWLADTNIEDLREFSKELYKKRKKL
# [2] = target: Calcium-dependent protein kinase 4 (Plasmodium falciparum (isolate 3D7)) (UniProt Q8IBS5); experiment: PfCDPK4 kinase inhibitors, biochemical, TCAMS library (AID 1159588; cut-off not given, nearly all actives have IC50 up to about 0.91 µM); settings: recombinant PfCDPK4, Kinase-Glo ATP depletion luminescence
# Calcium-dependent protein kinase 4 (Plasmodium falciparum (isolate 3D7)), sequence (Q8IBS5 whole entry, looked up): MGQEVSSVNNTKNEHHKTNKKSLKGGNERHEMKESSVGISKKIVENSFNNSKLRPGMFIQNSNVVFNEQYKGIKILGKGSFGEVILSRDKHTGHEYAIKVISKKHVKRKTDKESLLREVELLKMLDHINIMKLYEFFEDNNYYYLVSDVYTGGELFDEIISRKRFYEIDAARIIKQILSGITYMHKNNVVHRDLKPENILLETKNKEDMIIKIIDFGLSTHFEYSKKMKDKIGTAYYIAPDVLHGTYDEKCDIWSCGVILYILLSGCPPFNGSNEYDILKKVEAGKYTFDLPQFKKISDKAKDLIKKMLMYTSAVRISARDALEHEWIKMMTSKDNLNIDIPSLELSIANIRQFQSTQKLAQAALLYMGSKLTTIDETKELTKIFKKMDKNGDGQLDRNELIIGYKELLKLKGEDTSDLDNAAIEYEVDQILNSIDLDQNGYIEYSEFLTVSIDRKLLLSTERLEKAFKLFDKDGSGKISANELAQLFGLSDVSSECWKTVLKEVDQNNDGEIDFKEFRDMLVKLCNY
# [3] = viability loss with induced miR-34 in A549 – imaging, A549 dox-inducible miR-34, nuclei and caspase counts, primary screen (AID 1347080;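 active means compounds whose cell count with miR-34 switched on is under 0.7 times the count with it off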); settings: A549 miR-34 inducible, Hoechst nuclei count, 48 h
# [4] = MELAS cybrid and Rieske KO viability enhancers – cell-based, MELAS cybrids, Rieske KO mouse fibroblasts, CellTiter-Glo, primary screen (AID 1508586;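 active means mean z-score across replicates of 1.96 or higher in either the MELAS or the Rieske mutant cell line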;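 further: z relative to plate mean and SD of compound and empty wells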); settings: low glucose
# [5] = viability loss in pontine glioma line – cell-based, SU-DIPG-XVII, MIPE5.0, CellTiter-Glo, qHTS, dose response (AID 1347060; cut-off not given, nearly all actives have AC50 up to about 26 µM;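 on AC50: cells exposed to compound for 48 hours before viability readout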); settings: CellTiter-Glo ATP luminescence
# [6] = viability loss in pontine glioma line – cell-based, SU-DIPG-XXV, MIPE5.0, CellTiter-Glo, qHTS, dose response (AID 1347065; cut-off not given, nearly all actives have AC50 up to about 26 µM;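 further: cells exposed to compound for 48 hours before ATP readout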); settings: CellTiter-Glo ATP luminescence
# [7] = JHH-DIPG-1 glioma cell viability, MIPE5.0 library, CellTiter-Glo luminescence, qHTS (AID 1347067; cut-off not given, nearly all actives have AC50 up to about 26 µM;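 further: cells exposed to compound for 48 hours before readout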); settings: JHH-DIPG-1 glioma viability, CellTiter-Glo ATP luminescence
# [8] = modulation of C. elegans fzo-1 (AID 1259413);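 further: fzo-1 mutant C. elegans worms in liquid wells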; settings: C. elegans fzo-1 modulator screen, mean read-out; stronger effect = higher value
# [9] = EMT-state selective cytotoxicity in co-culture – imaging, PC-3E GFP, TEM4-18 mCherry, primary screen (AID 1345086;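 active means compounds killing one labelled cell type while sparing the other, by normalised counts and ratio limits, not self-fluorescent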;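 on all read-outs here: cells exposed to compound for 72 h before imaging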;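 on red/green cell ratio (normalised): normalised mesenchymal count divided by normalised epithelial count so high means epithelial killing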); settings: PC-3E GFP / TEM4-18 mCherry co-culture, imaging cell counts, at 1 µM; for red/green cell ratio (normalised): actives lie on both sides, counts scaled to control wells, 1 = unselective
# [10] = test system: Aerobactin synthetase IucA (Klebsiella pneumoniae); experiment: inhibition of K. pneumoniae IucA enzyme – biochemical, Tocris library, absorbance (AID 1345561); settings: purified IucA enzyme assay, absorbance (OD) read-out; stronger effect = lower value;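 tested at 8 µM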;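 further: 100% = enzyme without compound and 0% = no enzyme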
# [11] = viability loss in pontine glioma line – cell-based, SU-DIPG-XIII, MIPE4.0, CellTiter-Glo, qHTS, dose response (AID 1347061; cut-off not given, nearly all actives have AC50 up to about 37 µM;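 further: cells exposed to compound for 48 hours before readout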); settings: CellTiter-Glo ATP luminescence
# [12] = viability loss in pontine glioma line – cell-based, JHH-DIPG-1, MIPE4.0, CellTiter-Glo, qHTS, dose response (AID 1347062; cut-off not given, nearly all actives have AC50 up to about 27 µM); settings: JHH-DIPG-1 viability, CellTiter-Glo ATP luminescence
# [13] = viability loss in pontine glioma line – cell-based, SU-DIPG-IV, MIPE4.0, CellTiter-Glo, qHTS, dose response (AID 1347063; cut-off not given, nearly all actives have AC50 up to about 30 µM;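 further: compound exposure lasted 48 hours before the viability readout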); settings: CellTiter-Glo ATP luminescence
# [14] = viability loss in pontine glioma line – cell-based, SU-DIPG-XIII, MIPE5.0, CellTiter-Glo, qHTS, dose response (AID 1347064; cut-off not given, nearly all actives have AC50 up to about 23 µM); settings: CellTiter-Glo ATP luminescence
# [15] = growth inhibition of DIPG cells – cell-based, MIPE4.0 library, CellTiter-Glo luminescence, qHTS (AID 1347066; cut-off not given, nearly all actives have AC50 up to about 30 µM;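 further: cells exposed to compound for 48 hours before readout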); settings: SU-DIPG-VI viability, CellTiter-Glo ATP luminescence
# [16] = growth inhibition of DIPG cells – cell-based, MIPE5.0 library, qHTS (AID 1347068; cut-off not given, nearly all actives have IC50 up to about 30 µM); settings: SU-DIPG-XXV viability
# [17] = blockers of cellular phospholipid synthesis – cell-based, LOPAC library, screen 4, primary screen (AID 1347384); settings: animal cells, phospholipid biosynthesis inhibition screen; at 10 µM
# [18] = stronger effect = lower value, cell number ratio, induced over uninduced
# [19] = measured here: relative caspase fold change +Dox/-Dox
# [20] = measured here: total cells with miR-34 induction, stronger effect = lower value
# [21] = measured here: total cells without miR-34 induction
# [22] = MELAS cybrid survival, CellTiter-Glo 48 h, stronger effect = higher value
# [23] = Rieske KO mouse fibroblast survival, CellTiter-Glo 72 h
# [24] = measured here: epithelial PC-3E GFP cell survival
# [25] = measured here: mesenchymal TEM4-18 mCherry cell survival
smiles,measurement,setting,value
CCN(CC)Cc1cc(Nc2ccnc3cc(Cl)ccc23)ccc1O,outcome,[1],inactive
same,outcome,[2],inactive
same,fold change,[3]; [18],0.891 (inactive)
same,fold change,[3]; [19],1.28
same,cell count,[3]; [20],7140
same,cell count,[3]; [21],8010
same,z-score,[4]; [22],0.684 (inactive)
same,z-score,[4]; [23],0.737
CCCCc1ccc2nc(NC(=O)OC)[nH]c2c1,outcome,[1],inactive
same,outcome,[2],inactive
same,AC50,[5],0.186 µM (active)
same,AC50,[6],0.118 µM (active)
same,AC50,[7],0.332 µM (active)
same,fold change,[3]; [18],1.15 (inactive)
same,fold change,[3]; [19],0.509
same,cell count,[3]; [20],1770
same,cell count,[3]; [21],1530
same,z-score,[4]; [22],-2.16 (inactive)
same,z-score,[4]; [23],0.696
CCC1=C(C)CN(C(=O)NCCc2ccc(S(=O)(=O)NC(=O)NC3CCC(C)CC3)cc2)C1=O (configuration not stated),mean signal,[8],255 (inactive)
same,red/green cell ratio (normalised),[9],0.86 (inactive)
same,normalised cell number,[9]; [24],1.22
same,normalised cell number,[9]; [25],1.05
same,remaining activity,[10],90.7% (inactive)
same,outcome,[5],inactive
same,outcome,[11],inactive
same,outcome,[12],inactive
same,outcome,[13],inactive
same,outcome,[14],inactive
same,outcome,[6],inactive
same,outcome,[15],inactive
same,outcome,[7],inactive
same,outcome,[16],inactive
same,z-score,[4]; [22],-0.439 (inactive) and 0.644 (inactive) and 0.245
same,z-score,[4]; [23],0.486 and 0.124 and 2.28
c1cnc(N2CCN(Cc3ccc4c(c3)OCO4)CC2)nc1,mean signal,[8],255 (inactive)
same,red/green cell ratio (normalised),[9],1.12 (inactive)
same,normalised cell number,[9]; [24],0.85
same,normalised cell number,[9]; [25],0.96
same,remaining activity,[10],119% (inactive)
same,outcome,[17],inactive
same,z-score,[4]; [22],-0.549 (inactive) and -0.596 (inactive)
same,z-score,[4]; [23],-0.536 and 0.482
CCN1CCCC1CNC(=O)c1cc(S(=O)(=O)CC)c(N)cc1OC (configuration not stated),mean signal,[8],235 (inactive)
same,red/green cell ratio (normalised),[9],1.01 (inactive)
same,normalised cell number,[9]; [24],0.89
same,normalised cell number,[9]; [25],0.9
same,remaining activity,[10],104% (inactive)
same,outcome,[5],inactive
same,outcome,[11],inactive
same,outcome,[12],inactive
same,outcome,[13],inactive
same,outcome,[14],inactive
same,outcome,[6],inactive
same,outcome,[15],inactive
same,outcome,[7],inactive
same,outcome,[16],inactive
same,outcome,[17],inactive
same,z-score,[4]; [22],-0.415 (inactive) and 0.449 (inactive)
same,z-score,[4]; [23],0.177 and 0.21
CN1CCC(=C2c3ccccc3C=Cc3ccccc32)CC1,mean signal,[8],251 (inactive)
same,red/green cell ratio (normalised),[9],1.06 (inactive)
same,normalised cell number,[9]; [24],0.91
same,normalised cell number,[9]; [25],0.97
same,remaining activity,[10],104% (inactive)
same,outcome,[5],inactive
same,AC50,[11],23.5 µM (active)
same,outcome,[14],inactive
same,outcome,[15],inactive
same,outcome,[7],inactive
same,outcome,[16],inactive
same,outcome,[17],inactive
same,z-score,[4]; [22],-0.307 (inactive) and -0.043 (inactive) and -1.41 (inactive)
same,z-score,[4]; [23],-0.028 and 0.523 and -1.01
CC1(C)S[C@@H]2[C@H](N=CN3CCCCCC3)C(=O)N2[C@H]1C(=O)O,mean signal,[8],245 (inactive)
Cc1nc(N)nc(N)c1-c1ccc(Cl)c(Cl)c1,outcome,[1],inactive
same,outcome,[2],inactive
